Screening results as filed in PubChem BioAssay.
Rows were chosen to be rich in hits. Some 2.9% of all compounds tested hit in one or more screens of this group.
KLK7 zymogen act: proKLK7 (human) activation, primary screen. P49862. purified proKLK7, EDANS-DABCYL substrate fluorescence; 100% is mature enzyme control, 0% vehicle. activation, % at 7 µM. 370,000 tested, 0.9% active;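 active = activation above the mean of all tested compounds plus 3 SD, computed per campaign excluding outliers beyond control limits, cut at about 13% in these data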
ADAM17 inh: inhibitors of human ADAM17. inhibition, % at 6.95 µM. recombinant ADAM17, EDANS/DABCYL FRET peptide cleavage. 370,000 tested, 0.83% active. P78536;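 active = inhibition above the mean of compounds lying between control limits plus 3 SD, set per campaign, cut at about 8.5% in these data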;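 note: 0% = DMSO-only wells as the low control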
ADAM10 inh: inhibits human ADAM10 | O14672 | recombinant ADAM10, EDANS/DABCYL FRET peptide cleavage, 3 h | inhibition, % at 7 µM | 370,000 tested, 0.62% active;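 active = inhibition above a per-campaign cutoff equal to the mean of compounds falling between control-based bounds plus 3 SD, cut at about 20% in these data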;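 note: 0% = DMSO wells while the 100% control is not disclosed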
PLCb3 inh: blocks human PLC-beta3 enzyme activity; Purified PLC-beta3, fluorogenic substrate, fluorescence; inhibition, % at 12.2 µM; 370,000 tested, 0.18% active; in the data active = inhibition above about 11%;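 note: 0% = median of compound wells on plate and 100% = full blocker control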
PLC-gamma1 inh: inhibitors of human phospholipase C gamma1. AID 720700. P19174. purified PLC-gamma1, fluorogenic substrate, fluorescence. inhibition, % at 12.2 µM. 370,000 tested, 0.84% active
Target sequence (P19174 whole entry, looked up): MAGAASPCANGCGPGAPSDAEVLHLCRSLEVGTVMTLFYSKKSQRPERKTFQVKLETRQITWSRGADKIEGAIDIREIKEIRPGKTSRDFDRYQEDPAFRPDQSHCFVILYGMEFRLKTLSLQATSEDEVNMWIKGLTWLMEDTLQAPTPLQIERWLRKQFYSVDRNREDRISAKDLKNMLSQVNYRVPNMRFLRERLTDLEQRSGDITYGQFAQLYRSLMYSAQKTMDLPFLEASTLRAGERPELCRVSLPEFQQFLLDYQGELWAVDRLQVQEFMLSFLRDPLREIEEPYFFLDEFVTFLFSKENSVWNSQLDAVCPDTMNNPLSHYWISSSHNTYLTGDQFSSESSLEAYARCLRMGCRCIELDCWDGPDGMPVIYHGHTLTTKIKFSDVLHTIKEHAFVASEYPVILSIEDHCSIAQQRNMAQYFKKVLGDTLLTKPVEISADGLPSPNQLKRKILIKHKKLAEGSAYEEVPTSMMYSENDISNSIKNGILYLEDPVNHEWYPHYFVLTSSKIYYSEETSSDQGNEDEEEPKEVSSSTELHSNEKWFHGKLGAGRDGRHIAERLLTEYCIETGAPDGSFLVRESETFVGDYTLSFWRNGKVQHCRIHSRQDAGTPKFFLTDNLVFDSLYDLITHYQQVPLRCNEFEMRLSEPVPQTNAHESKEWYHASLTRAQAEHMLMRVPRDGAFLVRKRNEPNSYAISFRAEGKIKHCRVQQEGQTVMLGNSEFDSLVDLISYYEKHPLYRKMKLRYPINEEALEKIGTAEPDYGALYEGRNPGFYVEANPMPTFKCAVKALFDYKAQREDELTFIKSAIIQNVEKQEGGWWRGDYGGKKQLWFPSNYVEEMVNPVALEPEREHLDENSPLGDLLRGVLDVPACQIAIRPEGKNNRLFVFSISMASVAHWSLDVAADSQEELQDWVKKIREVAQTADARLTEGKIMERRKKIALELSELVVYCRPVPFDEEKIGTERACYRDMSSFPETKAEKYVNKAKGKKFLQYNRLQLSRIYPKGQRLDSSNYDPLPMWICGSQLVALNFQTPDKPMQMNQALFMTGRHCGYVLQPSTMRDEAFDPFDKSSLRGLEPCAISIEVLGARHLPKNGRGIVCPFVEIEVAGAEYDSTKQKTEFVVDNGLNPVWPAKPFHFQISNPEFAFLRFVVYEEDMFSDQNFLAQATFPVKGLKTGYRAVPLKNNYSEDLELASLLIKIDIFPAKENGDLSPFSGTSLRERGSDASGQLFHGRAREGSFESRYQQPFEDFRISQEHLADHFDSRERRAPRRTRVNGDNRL
PLCgamma1 ctr: PLC-gamma1 inhibition, counter-screen for PLC-beta3 hits | 3,300 tested, 3.1% active | inhibition, % at 12.3 µM | shares compounds with PLC-gamma1 inh | AID 743258 | purified PLC-gamma1, fluorogenic substrate, fluorescence
PLCbeta3 conf: human PLC-beta3 inhibition, confirmation | 3,300 tested, 1% active | inhibition, % at 12.3 µM | purified PLC-beta3, fluorogenic substrate fluorescence | shares compounds with PLC-gamma1 inh; in the data active = inhibition above about 11%
The depositor's hits bear a star; i = inactive; . = no result given. Cut-off read from the data, not from the text of the source, unless noted: active = inhibition above about 9.5%; inactive = the rest.

SMILES | KLK7 zymogen act | ADAM17 inh | ADAM10 inh | PLCb3 inh | PLC-gamma1 inh | PLCgamma1 ctr | PLCbeta3 conf
CCCCCNC(=O)[C@@H]1CSC2c3ccccc3C(=O)N21 (stereo partly specified) | 1 | 7 | 6 | 8 | 13* | -1 | 0
CCCCN(C(=O)NC(=O)Nc1cc(C)ccc1C)S(C)(=O)=O | 0 | -2 | -1 | 1 | 0 | . | .
O=C1CCCN2N=C(SCC(=O)N3N=C(c4ccc(Br)cc4)CC3c3ccc(F)cc3)SC2=N1 (stereo unspecified) | 0 | 6 | 16 | -4 | 14* | 1 | -1
CCCn1nc(C(=O)NCCN2CCOCC2)c2ccccc2c1=O | 0 | -2 | -2 | 0 | 4 | . | .
Cc1cc(=O)n(C)c(=O)n1CCCCCN1CCCC1 | 0 | 4 | 7 | 7 | 11* | 3 | 4
CCn1cc(CNC(=O)c2cccc([N+](=O)[O-])c2)c(C)n1 | -1 | -2 | -8 | -4 | 3 | . | .
N#CC1=C(N)Oc2cc(N)ccc2C1c1ccc(Cl)cc1 (stereo unspecified) | 1 | -1 | -5 | -49 | -42 | . | .
O=C1NC(=S)S/C1=C\C=C\c1ccc([N+](=O)[O-])o1 | 0 | -5 | -2 | 1 | 60* | 32* | -8
CCOc1ccc(CCNC(=O)C2CCCN(S(C)(=O)=O)C2)cc1OCC (stereo unspecified) | 0 | 1 | 7 | 13* | 3 | -1 | -2
CC(C)CNC(=O)c1ccccc1NC(=O)CN(c1ccc2c(c1)OCCO2)S(C)(=O)=O | 0 | 1 | -1 | 0 | 1 | . | .
O=C(NN=C(c1ccccc1)c1ccccn1)c1ccccc1 | 0 | 3 | 9 | 0 | 9.7* | 0 | 1
CN1c2ccccc2Oc2nnc(N3CCN(Cc4ccccc4)CC3)cc21 | 5 | -455 | i | i | i | . | .
Cc1ccc(S(=O)(=O)N2CCCCCC2)cc1C(=O)Nc1cccnc1 | 0 | 0 | -11 | -7 | 2 | . | .
COc1ccccc1NS(=O)(=O)c1ccc2c(c1)OCCO2 | 0 | 2 | -2 | -5 | 0 | . | .
CC(=O)N1CCC(N(C(=O)Nc2ccc(C)c(C)c2)C2CCCC2)CC1 | 0 | 7 | 6 | 12* | 4 | -8 | -13
O=S(=O)(O)c1ccc(N=NNc2ccc(Br)cc2)cc1 | -1 | -3 | 9 | -8 | 9.8* | -6 | -7
O=C(NC1CCCCC1)C(c1ccncc1)N(Cc1ccc2c(c1)OCO2)C(=O)c1cnsn1 (stereo unspecified) | 1 | 4 | 15 | 11* | 6 | -6 | -3
COC(=O)c1ccc(C(c2c(C)n(C)n(-c3ccccc3)c2=O)c2c(C)n(C)n(-c3ccccc3)c2=O)cc1 | 0 | 3 | 9 | 9 | 12* | 2 | 5
COc1ccc(NC(=O)NCCc2c[nH]c3ccccc23)c(OC)c1 | 0 | 0 | 8 | -3 | 4 | . | .
CCC(c1nnnn1-c1ccc2c(c1)OCCO2)N1CCN(CC)CC1 (stereo unspecified) | 1 | 0 | 4 | 7 | 10* | -7 | -54
C[C@H]1[C@H](C)CC[C@]2(C)CC[C@]3(C)C(=CC(=O)C4[C@@]5(C)CC[C@H](O)C(C)(C)C5CC[C@]43C)[C@H]12 (stereo partly specified) | 0 | 3 | 9 | 6 | 2 | . | .
Cc1nnc(NC(=O)C2CCCN2S(=O)(=O)c2ccc(Cl)cc2)s1 (stereo unspecified) | 1 | -1 | -3 | -6 | -1 | . | .
CCCCC(=O)Nc1cc(NC(=O)CCCC)cc(C(=O)O)c1 | 0 | 6 | 8 | 6 | 15* | -5 | 0
CC(C)OC(=O)CSc1nc2c(c(C3CC=CCC3)c1C#N)CCC2 (stereo unspecified) | 0 | 1 | 2 | 4 | 9.6* | -7 | -6
C/C(=N/NC(=O)c1cc(-c2cccc([N+](=O)[O-])c2)n[nH]1)c1cccc(O)c1 | 0 | 7 | 10 | 7 | 14* | -2 | -2
SMILES | KLK7 zymogen act | ADAM17 inh | ADAM10 inh | PLCb3 inh | PLC-gamma1 inh | PLCgamma1 ctr | PLCbeta3 conf
N#Cc1c(NC(=O)CSc2nnnn2C2CCCCC2)sc2c1CCCC2 | 0 | 2 | 6 | 3 | 10* | -6 | 3
Cc1cnn(C(=S)NCCc2ccccc2)c1 | 0 | 0 | -9 | -1 | 0 | . | .
COc1ccc(Cl)cc1NC(=O)CN(C(=O)c1ccco1)C1CCCCC1 | 1 | -5 | -2 | -3 | -1 | . | .
Nc1cc(=O)[nH]c(SCC(=O)NC2CCCCCCC2)n1 | 0 | -2 | -1 | -3 | 9.6* | -10 | -1
Cc1cc2n(n1)SC(Nc1ccc(F)cc1)N2 (stereo unspecified) | 0 | 3 | 7 | 4 | 10* | -7 | -4
CCC(=O)NCCc1nc2ccccc2n1Cc1ccc(C)cc1 | 0 | -1 | -6 | -2 | 19* | -8 | -5
Cc1nc(SCc2ccccc2)c([N+](=O)[O-])[nH]1 | 0 | -2 | 8 | 2 | 1 | . | .
CCCn1c(SCC(=O)NCC)nc2sc3c(c2c1=O)CCC3 | 0 | -6 | -5 | -7 | 9.6* | 7 | 2
CC(C)NC(=S)N/N=C1\CCCCc2ccccc21 | 1 | -2 | 2 | 1 | 0 | . | .
Cc1ccc(C(NC(=O)c2ccccc2)C(Cl)Cl)cc1 (stereo unspecified) | 0 | 6 | 10 | 11* | 7 | -3 | -1
Cc1cc(C(=O)COC(=O)c2ccc3c(c2)NC(=O)CS3)c(C)n1CC1CCCO1 (stereo unspecified) | 0 | 5 | -1 | -4 | 2 | . | .
CCOC(=O)c1sc(N)c(C#N)c1CSc1nc2ccc(OCC)cc2[nH]1 | 0 | 4 | 18 | 7 | 13* | -4 | 1
CCOC(=O)CC/C(C)=N\N=C1\SC(CC(=O)O)C(=O)N1c1ccccc1 (stereo unspecified) | 0 | -4 | 1 | -6 | -2 | . | .
Cc1cc(NC(=O)C2CC(c3ccc(Cl)cc3)=NO2)no1 (stereo unspecified) | 1 | 1 | 5 | 12* | 9 | -2 | 0
c1ccc([C@H]2CNCCN2CCc2cccc3ccccc23)cc1 | 0 | 2 | 4 | 5 | 12* | -5 | -3
COc1cccc(CNCCO)c1OCc1ccccc1Cl | -1 | 4 | 5 | 3 | 11* | -4 | -4
O=C1c2cccc3cccc(c23)C(=O)N1OS(=O)(=O)c1ccc(Br)cc1 | 1 | 0 | 3 | -2 | -3 | . | .
Cc1ccc(/C=N/Nc2nncn2N)cc1 | -1 | 2 | 7 | 2 | 11* | -15 | -9
CCOC(=O)C(NC(C)=O)C(=O)O (stereo unspecified) | 0 | -6 | -6 | -1 | -1 | . | .
CCOC(=O)c1cc(-c2ccccc2)n[nH]1 | 0 | 2 | 5 | 0 | 5 | . | .
